Assay outcomes deposited in PubChem by several laboratories.
Hits are enriched below; roughly 3.9% of the tested compounds scored in any of these assays.
SARS 3CLpro inh: SARS-CoV 3CLpro protease inhibitors, primary screen, biochemical, quenched FRET | Replicase polyprotein 1ab (Severe acute respiratory syndrome coronavirus), P0C6X7 | hit rate 0.14% among 290,000 | inhibition, % at 6 µM | recombinant SARS-CoV 3CLpro, quenched FRET peptide cleavage; in the data active means inhibition above about 12%
BoNT F protease: BoNT/F light chain protease inhibitors, primary screen, biochemical, flow cytometry, MLPCN library; Botulinum neurotoxin type F light chain protease (Clostridium botulinum); Multiplex microsphere protease cleavage assay; inhibition, % at 10 µM; hit rate 0.22% among 360,000; in the data active means inhibition above about 35%, passing the limit was not always enough; inconclusive means no clear call, values can overlap the other calls
BoNT A protease: BoNT/A light chain protease inhibitors, primary screen, biochemical, flow cytometry, MLPCN library. AID 588499, 2011. inhibition, % at 10 µM. hit rate 0.17% among 360,000. Botulinum neurotoxin type A light chain protease (Clostridium botulinum A str. ATCC 3502). multiplex microsphere protease substrate cleavage
CCHF vOTU inh: CCHFV vOTU protease inhibitors, primary screen, biochemical, Pep-AMC substrate, fluorescence | inhibition, % at 11.5 µM | Crimean-Congo hemorrhagic fever virus L polyprotein viral ovarian tumor (vOTU) protease … | hit rate 0.55% among 370,000; in the data active means inhibition above about 30%
Bead autofluor: compound fluorescence in toxin protease inhibitor counterscreen. hit rate 3.1% among 360,000. AID 624483. fluorescence intensity (test concentration not listed). compound autofluorescence counterscreen, microsphere flow cytometry; stronger effect = higher value; in the data active means fluorescence intensity above about 16000; inconclusive means no clear call, values can overlap the other calls
Anthrax LF prot: Bacillus anthracis LF protease inhibitors, primary screen, biochemical, multiplex microsphere, MLPCN library; Lethal factor (Bacillus anthracis), P15917; multiplex microsphere protease cleavage assay; inhibition, % at 10 µM; hit rate 0.12% among 360,000
Target sequence (P15917 whole entry, looked up): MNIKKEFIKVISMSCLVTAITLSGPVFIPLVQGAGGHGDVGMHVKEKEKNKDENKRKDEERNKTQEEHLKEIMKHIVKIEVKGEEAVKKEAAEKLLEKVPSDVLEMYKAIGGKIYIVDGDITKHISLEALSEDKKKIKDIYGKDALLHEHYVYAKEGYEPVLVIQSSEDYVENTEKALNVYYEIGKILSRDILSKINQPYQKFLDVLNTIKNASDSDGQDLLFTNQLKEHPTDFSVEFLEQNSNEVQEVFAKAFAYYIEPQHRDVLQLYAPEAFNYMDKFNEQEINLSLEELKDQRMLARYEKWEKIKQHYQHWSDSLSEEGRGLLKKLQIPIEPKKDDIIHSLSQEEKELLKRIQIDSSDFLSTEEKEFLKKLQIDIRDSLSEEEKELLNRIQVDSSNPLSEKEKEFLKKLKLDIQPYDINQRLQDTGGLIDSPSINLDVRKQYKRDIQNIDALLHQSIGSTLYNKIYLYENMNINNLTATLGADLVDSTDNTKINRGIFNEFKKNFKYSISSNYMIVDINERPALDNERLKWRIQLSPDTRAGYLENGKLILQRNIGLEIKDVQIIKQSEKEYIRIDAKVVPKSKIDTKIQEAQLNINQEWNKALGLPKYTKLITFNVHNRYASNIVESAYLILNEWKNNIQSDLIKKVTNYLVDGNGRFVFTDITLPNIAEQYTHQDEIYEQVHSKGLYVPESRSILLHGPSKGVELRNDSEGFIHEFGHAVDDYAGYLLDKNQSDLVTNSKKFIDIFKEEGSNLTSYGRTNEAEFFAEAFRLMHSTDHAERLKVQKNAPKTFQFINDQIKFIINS
Each line names hits and unclear results; the compound was inactive in the other large screens. Unless noted, no stated cut-off is given here; in the data, active means inhibition above about 30%; inconclusive means no clear call, values can overlap the other calls; inactive means below that.

C=CCc1cccc(C=NNC(=O)c2ccco2)c1O	none (no result: SARS 3CLpro inh, BoNT F protease, BoNT A protease, Bead autofluor, Anthrax LF prot)
O=C(CSc1nnc(-c2ccccn2)n1Cc1ccco1)Nc1ccc(Oc2ccccc2)cc1	none (no result: SARS 3CLpro inh, BoNT F protease, BoNT A protease, Bead autofluor, Anthrax LF prot)
O=C(CCN1C(=O)c2ccccc2S1(=O)=O)NCc1ccc(F)cc1	BoNT F protease inconclusive, BoNT A protease inconclusive, Bead autofluor inconclusive, Anthrax LF prot inconclusive (no result: SARS 3CLpro inh)
Cc1ccc2c(c1)N(CC(=O)c1cccc(Cl)c1)C(=O)C(C)O2 (stereo not drawn)	Bead autofluor 23986
COC(=O)[C@]12C[C@H](CC(=O)NCc3ccccc3)C(=O)N(Cc3ccco3)C1=C[C@H](C1CCCC1)O[C@@H]2C	none (no result: SARS 3CLpro inh, BoNT F protease, BoNT A protease, Bead autofluor, Anthrax LF prot)
CCOCCn1c(N2CCN(c3ccc(OC)cc3)CC2)nc2c1c(=O)n(C)c(=O)n2C	none
CCn1c(SCC(=O)Nc2nc(C)cs2)nnc1-c1cccnc1	Bead autofluor 17501
CC(C)[C@H](NC(N)=O)C(=O)NCCc1ccc(Cl)cc1	none
Cc1cc(OCCCCN2C(=O)NC(C)(C)C2=O)cc(C)c1Cl	Bead autofluor 23207
C=CCSc1n[nH]c(-c2ccc(OCCCC)cc2)n1	Bead autofluor 16907
CCOC(=O)c1cc(-c2ccccc2)sc1NC(=O)C(C)Sc1nnc(N)s1 (stereo not drawn)	none
COC(=O)C(c1cc(OC)c(O)c(OC)c1)(N1CCNC(C)C1)C(F)(F)F (stereo not drawn)	Bead autofluor 18737
O=C1Nc2c(Br)cccc2C1=O	none (no result: SARS 3CLpro inh)
CCOc1ccc(C(=O)N2CCn3c2nc2ccccc23)cc1	none
CC(=O)Nc1ccccc1C	none (no result: SARS 3CLpro inh)
Cc1ccc(CS(=O)(=O)CCC(=O)NCc2ccccc2Cl)cc1	none
Cc1ccc(S(=O)(=O)NCCn2c(C)cc3ccccc32)cc1	none (no result: BoNT F protease, BoNT A protease, CCHF vOTU inh, Bead autofluor, Anthrax LF prot)
COc1cccc(-c2nc(-c3ccc(NC(=O)Cc4ccccc4OC)cc3)no2)c1	none (no result: CCHF vOTU inh)
O=C(Cn1cc(C(=O)C(F)(F)F)c2ccccc21)N1CCOCC1	none
CN(C)CCn1c2c(c(SCC(=O)Nc3ccc4c(c3)OCCO4)nc1=O)CCCC2	Bead autofluor inconclusive (no result: SARS 3CLpro inh)
Cc1cccc2cc(CN(Cc3ccco3)C(=O)c3ccncc3)c(=O)[nH]c12	none (no result: BoNT F protease, BoNT A protease, Bead autofluor, Anthrax LF prot)
COC(=O)Cc1csc(Nc2ccc(F)c(Cl)c2)n1	none
CC1C(c2ccccc2)C(C#N)(C#N)C2(C#N)C(=O)NC1(N)C2C (stereo not drawn)	Bead autofluor 37669
CC1CCCC(C)N1C(=O)C1CC(c2ccc(F)cc2)=NO1 (stereo not drawn)	Bead autofluor 17330
O=C(NC(Cc1ccc(F)cc1)C(=O)O)c1ccccc1 (stereo not drawn)	none
CCOc1cc(C(=S)N2CCCCC2)ccc1OCC(=O)NCc1ccccc1	BoNT A protease inconclusive, Bead autofluor 22179
CS(=O)(=O)Nc1ccc(Cc2ccc(NS(C)(=O)=O)cc2)cc1	Bead autofluor 20871
Cc1noc(C)c1C(=O)OC(C(=O)NC1CCCC1)c1ccc(F)cc1 (stereo not drawn)	Bead autofluor 22114 (no result: CCHF vOTU inh)
Cc1cc2nc(/N=C(\N)NC(=O)N3c4ccccc4Sc4ccccc43)nc(C)c2cc1C	none
O=C(c1ccco1)N1CCN(c2ncnc3c2nnn3Cc2ccccc2Cl)CC1	none
CCCCNS(=O)(=O)/C=C/c1cc(C)ccc1CNC(=O)OC(C)(C)C	none (no result: SARS 3CLpro inh, BoNT F protease, BoNT A protease, Bead autofluor, Anthrax LF prot)
CCc1cc(C(=O)OC)c(N2C(=O)C3C4C=CC(C4)C3C2=O)s1 (stereo not drawn)	Bead autofluor 23671
CC(=O)N1CCN(C(=O)c2cc(S(=O)(=O)N(C)c3ccc(F)cc3)ccc2Cl)CC1	none (no result: SARS 3CLpro inh)
O=C(Nc1ccc(Br)cc1Cl)c1cnccn1	BoNT A protease inconclusive, Bead autofluor 17512
O=C(Nc1ccc([N+](=O)[O-])cc1)c1cc(-c2ccccn2)nc2c(Cl)cccc12	none
CCOc1ccc(NS(=O)(=O)c2cc(OC)ccc2OC)cc1	none
CCOC(=O)c1sc(NC(=O)c2ccc(=O)[nH]c2)nc1C	BoNT F protease 36.9
Cc1onc(-c2ccccc2)c1C(=O)NCCN1CCOCC1	none
COc1ccccc1Oc1coc2cc(OCC(N)=O)ccc2c1=O	BoNT F protease 41
COc1cc(NC(=O)NNC(=O)c2cc3occc3n2C)cc(OC)c1OC	none (no result: BoNT F protease, BoNT A protease, Bead autofluor, Anthrax LF prot)
